Screening data: PubChem, several laboratories
Only some compounds are listed: those with a hit (about 4.2% of all), similar ones and a draw of the others.
FBA Mtb inh = inhibits M. tuberculosis FBA enzyme. purified M. tuberculosis FBA, fluorescence read-out. P9WQA3. 360,000 compounds, 2.3% hits. inhibition, % at 1 µM;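 also: 0% = vehicle and 100% = reference inhibitor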
PrPC TRFRET = inhibitors of human cell surface prion protein PrPC | TR-FRET read-out | AID 720596 | 370,000 compounds, 0.43% hits | inhibition, % at 13.8 µM; in the data active = inhibition above about 24%; also: 0% = median of the test wells and 100% = reference compound wells
GDH-TPI counter-1 = inhibits GDH-TPI coupling enzymes, artifact for Mtb FBA screen; 360,000 compounds, 1.2% hits; GDH-TPI coupled enzyme counterscreen, NADH absorbance; inhibition, % at 4.8 µM; in the data active = inhibition above about 30%;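 also: 0% = DMSO wells and 100% = wells lacking the enzyme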
BJeLR lethal = kills HRASV12-expressing BJeLR cells. BJeLR (HRASV12) viability, CellTiter-Glo ATP luminescence, 48 h. inhibition, % (concentration not given with the values). 300,000 compounds, 0.17% hits. AID 1554; in the data active = inhibition above about 50%
RecA intein inh = Mtb RecA intein splicing inhibition; P9WHJ3; cell-free RecA intein splicing, fluorescence; inhibition, % (concentration not given with the values); 290,000 compounds, 0.75% hits; AID 2221; in the data active = inhibition above about 30%;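 also: 0% = vehicle wells and 100% = reference inhibitor control wells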
Target sequence (P9WHJ3 whole entry, looked up): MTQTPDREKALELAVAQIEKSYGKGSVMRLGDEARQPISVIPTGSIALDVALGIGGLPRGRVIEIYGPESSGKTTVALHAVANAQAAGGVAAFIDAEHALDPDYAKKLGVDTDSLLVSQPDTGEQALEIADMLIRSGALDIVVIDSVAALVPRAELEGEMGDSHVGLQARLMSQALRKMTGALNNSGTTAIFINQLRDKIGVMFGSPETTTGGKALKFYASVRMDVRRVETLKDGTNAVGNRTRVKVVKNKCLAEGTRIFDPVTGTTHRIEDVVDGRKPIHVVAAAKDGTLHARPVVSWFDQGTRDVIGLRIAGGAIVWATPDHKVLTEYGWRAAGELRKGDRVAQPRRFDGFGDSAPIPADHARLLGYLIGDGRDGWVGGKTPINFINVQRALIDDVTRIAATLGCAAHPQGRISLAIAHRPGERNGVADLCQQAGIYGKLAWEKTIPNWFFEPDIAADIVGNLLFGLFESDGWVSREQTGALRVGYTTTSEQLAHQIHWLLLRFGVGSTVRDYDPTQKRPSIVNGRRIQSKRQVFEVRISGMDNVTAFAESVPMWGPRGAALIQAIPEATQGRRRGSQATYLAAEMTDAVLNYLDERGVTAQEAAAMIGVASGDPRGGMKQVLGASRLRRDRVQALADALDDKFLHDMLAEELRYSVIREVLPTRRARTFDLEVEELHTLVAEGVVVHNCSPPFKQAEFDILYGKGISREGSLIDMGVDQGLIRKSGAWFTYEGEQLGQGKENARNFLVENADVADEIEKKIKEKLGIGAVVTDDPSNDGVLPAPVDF
Mtb FBA inh conf = Mtb FBA inhibition, confirmed; shares compounds with FBA Mtb inh; purified M. tuberculosis FBA, fluorescence read-out; inhibition, % at 1 µM; 5,600 compounds, 78% hits;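 also: 0% = vehicle wells and 100% = reference inhibitor wells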
GDH-TPI counter-2 = counter-screen for M. tuberculosis FBA inhibitors: GDH-TPI coupled enzyme inhibition. shares compounds with FBA Mtb inh. 5,600 compounds, 81% hits. AID 652141. inhibition, % at 1 µM. GDH-TPI coupled enzyme counterscreen, fluorescence; in the data active = inhibition above about 10%
Starred values were filed as active, the others as inactive; nt = no result shown; + = active, no number. Rule as the data show it, unless noted: active = inhibition above about 27%; inactive = the rest.

SMILES	FBA Mtb inh	PrPC TRFRET	GDH-TPI counter-1	BJeLR lethal	RecA intein inh	Mtb FBA inh conf	GDH-TPI counter-2
CSc1n[nH]c2nc3c(c(=O)n12)C1(CCCC1)Cc1ccccc1-3	19	6	16	6	-20	nt	nt
Cc1ccc2nc(-c3ccc(NC(=O)CN(c4ccccc4C)S(C)(=O)=O)cc3)sc2c1	90*	1	12	-4	0	+	+
CCCOc1ccc2cc(C(=O)NCc3ccccc3)c(=O)oc2c1	44*	0	8	-7	-1	50*	39*
COc1ccc(CCNC(=O)c2cc3c(=O)n4cccc(C)c4nc3s2)cc1OC	1	-3	-9	-9	1	nt	nt
N#CCC[C@H]1CC[C@]2(CCCN(C(=O)C3CCCCC3)C2)O1	nt	4	nt	nt	nt	nt	nt
COc1ccc(-c2ccc(-c3noc(C4CCCCC4)n3)c(OC)n2)cc1	28*	0	7	-11	-4	+	+
CCOc1ccc2[nH]c3c(N4CCc5ccccc5C4)ncnc3c2c1	32*	17	10	2	19	+	+
C[C@@H]1CN(C(=O)OC(C)(C)C)CCN1c1ccc(N2CC[C@@H](O)C2)c(C#N)c1	nt	16	nt	nt	nt	nt	nt
NC(=O)c1ccccc1N	86*	10	6	-4	1	78*	54*
O=C(c1cc(-c2cccs2)nc2ccccc12)N1CCN(S(=O)(=O)c2ccccc2)CC1	57*	-3	26	7	4	98*	76*
CN(C)CCN(Cc1cc2cc3c(cc2[nH]c1=O)OCO3)C(=S)NCc1ccco1	32*	-1	25	3	3	77*	52*
C[C@H](CO)N1C[C@H](C)[C@@H](CN(C)S(C)(=O)=O)OCc2cn(nn2)CCCC1=O	nt	3	nt	nt	nt	nt	nt
N#Cc1nc(-c2ccc(F)cc2)oc1NCCN1CCOCC1	46*	-4	16	7	2	81*	62*
CN(Cc1ccccc1)S(=O)(=O)c1cccc(C(=O)OCc2cccc(C(F)(F)F)c2)c1	nt	3	nt	nt	nt	nt	nt
N=c1c(C(=O)NCC2CCCO2)cc2c(=O)n3ccccc3nc2n1Cc1ccco1 (stereo unspecified)	28*	-42	10	4	nt	+	192*
c1ccc(-c2c[nH]c3ccc(OCCN4CCOCC4)c(-c4ccccc4)c23)cc1	nt	-4	nt	nt	nt	nt	nt
COC(=O)C1=CN(C)C=C(C(=O)OC)C1c1ccsc1	70*	-4	3	14	-92	116*	118*
Cc1ccc(S(=O)(=O)N2CCC(c3nc4ccccc4o3)CC2)s1	nt	5	nt	nt	nt	nt	nt
COc1ccc2cc(C(=O)CS(=O)(=O)c3ccc(Cl)cc3)c(=O)oc2c1	nt	3	nt	nt	nt	nt	nt
COc1ccc2oc(C(=O)OCC(=O)NC3(C#N)CCCC3)c(C)c2c1	35*	0	-3	4	1	+	+
Cn1c(/C=N/n2cnnc2)nc2ccccc21	45*	0	37*	0	0	14	-3
COc1ccc(C(C(=O)N(C)C2CCCC2)N(Cc2ccc(F)cc2)C(=O)c2csc3ccc(Cl)cc23)cc1OC (stereo unspecified)	nt	13	nt	nt	nt	nt	nt
O=C(NCCc1ccccc1)C1Cc2c(-c3ccc4c(c3)OCO4)ccnc2O1 (stereo unspecified)	47*	9	-4	nt	nt	29*	36*
O=C1NC(c2ccc3ccccc3c2)Nc2ccccc21 (stereo unspecified)	50*	-1	8	nt	nt	71*	87*
Cc1cc(=O)oc2c(C)c(OCC(=O)N3CC[C@@]4(O)CCCC[C@H]4C3)ccc12	15	0	11	3	-5	nt	nt
SMILES	FBA Mtb inh	PrPC TRFRET	GDH-TPI counter-1	BJeLR lethal	RecA intein inh	Mtb FBA inh conf	GDH-TPI counter-2
Cn1c(-c2ccc(C#N)cc2)c(C#Cc2ccccc2)c2ccccc21	93*	-5	4	nt	nt	50*	34*
CCCn1c(-c2ccc(OC)cc2)nc2nc3ccccc3nc21	42*	-8	43*	-7	-14	98*	79*
CCCN(CC1CC1)C(=O)CSc1nnc(-c2ccncc2)n1-c1ccc(OC)cc1	nt	8	nt	nt	nt	nt	nt
CC(O)c1cc2c(cc1NC(=O)c1cnn3c1NC(c1ccco1)CC3C(F)(F)F)OCO2 (stereo unspecified)	48*	-5	7	4	-4	57*	55*
O=C(COc1ccc2c3c(c(=O)oc2c1)CCCC3)NCc1ccccn1	86*	-8	9	11	-2	+	+
CCCCC(CC)Cn1c(N)c(C#N)c2nc3ccccc3nc21 (stereo unspecified)	50*	3	10	-8	-11	7	-5
